Shown is part of a subset that was picked to be rich in hits.
Tgondii IFNg: blocks Toxoplasma gondii growth in the presence of IFN-gamma. Toxoplasma gondii growth in IFN-gamma-treated host cells; active compounds read low. activity change, negative = inhibition, % (no concentration beside the values). actives 3.8% (n = 69,000). AID 1259416; in the data active = activity change below about -70%, passing the limit was not always enough;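 note: host cells are HeLa cells infected with Toxoplasma gondii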
Starred values were filed as active, the others as inactive; i = inactive; ! = not active in a repeat.

SMILES	Tgondii IFNg
CCc1cccc(N(C(=O)c2ccc(NC(C)=O)cc2)C2(C(=O)NCc3ccccc3)CCN(C(C)=O)CC2)c1	46.0
COc1ccnc(CN2CCCN(Cc3ccc(F)cc3)C(C(C)C)C2)c1 (stereo not given)	13.4
COc1ccc(-n2c(=O)c(C(=O)NCc3ccccc3F)c(O)c3cccnc32)cc1	123.4
Cc1oncc1C(=O)N1CCO[C@@H]2[C@H]1CC[C@H]2Oc1ncccc1F	-3.6
CCCNC(=O)[C@@H]1CCCC[C@@H]1C(=O)NCCc1c[nH]c2ccccc12	3.9
O=C(OCc1ccc(Cl)cc1Cl)c1ccc2ccccc2n1	44.6
O=C(c1ccc(Cn2ccnc2)o1)N1CCc2onc(-c3ccccc3)c2C1	-31.4
Cc1ccc(S(=O)(=O)NCc2nc(-c3ccccc3)oc2C)cc1C	-105.6*
CCOc1ccc(NC(=O)N2CCc3nc(-c4cccc(OC)c4)sc3C2)cc1	16.7
Cc1cccc(COC[C@]23COC[C@H]2CN(c2ncccn2)C3)n1	6.5
Fc1ccc2c(c1)nnn2C1CCN(C(=S)NCC2CCCO2)CC1 (stereo not given)	-24.9
Cc1oc(-c2ccccc2)nc1CSc1nc2c(c(=O)[nH]1)CN(Cc1ccccc1)CC2	-36.3
Cc1ccc(S(=O)(=O)n2c(N)nc3ccccc32)cc1	17.8
OC(CN1CCNCC1)Cn1ccc2ccccc21 (stereo not given)	22.5
COc1ccc(C(=O)NCCc2csc(-c3ccc(Cl)cc3)n2)c(OC)c1	-85.5*
Cc1cnc(N2CCC3(CC2)NC(=O)CC3c2ccncc2)nc1 (stereo not given)	34.3
O=C(c1nc(-c2cccc(F)c2)n2c1CCCCC2)N1CCN(c2ncccn2)CC1	5.7
O=C(c1cccs1)n1ccc(-c2nc3ccccc3s2)n1	248.1
Cc1cccc(CN2C[C@@H]3CN(C(=O)c4ccnnc4)C[C@H]3C2=O)c1	69.5
CN(C)C(=O)CN1C[C@H]2OCCN(Cc3cnn(C)c3)[C@H]2C1	-22.8
C[C@]12CCC(=O)C=C1[C@@H]1C[C@@H]1[C@H]1[C@@H]3[C@@H]4C[C@@H]4[C@@]4(CCC(=O)O4)[C@@]3(C)CC[C@@H]12	-85.0*
Cc1ccc(-c2coc(-c3ccc(NC(=O)Nc4ccccc4Cl)cc3)n2)cc1	66.3
Cc1cccc(C2c3[nH]c4ccccc4c3CCN2C(=O)c2ccccc2)c1 (stereo not given)	135.4
CN1CCC2(CC1)CN(C(=O)CCCn1cnnn1)CCN2C	9.5
CC(C)c1ccc(NC(=O)c2csc(Cc3c(Cl)cccc3Cl)n2)cc1	-84.4*
SMILES	Tgondii IFNg
Cc1oc(-c2cccc(Br)c2)nc1CSc1nc2c(=O)[nH]cnc2n1C	-5.1
C[C@@H]1CCCCO[C@@H](CN(C)Cc2ccc(Cl)c(Cl)c2)[C@@H](C)CN([C@H](C)CO)C(=O)c2cc(NS(=O)(=O)c3cccs3)ccc2O1	-44.6
CC(C)CN1CC(C(=O)NCc2cnn3ccccc23)CC1=O (stereo not given)	-58.3
C[C@@H]1CN([C@H](C)CO)C(=O)c2c(c3ccccc3n2C)-c2ccccc2CO[C@H]1CN(C)Cc1cccc(C(F)(F)F)c1	-74.4*
COc1ccc(CNC(=O)Cn2ncc3c(N4CCC(C)CC4)ncnc32)cc1	-85.2*
C[C@@H]1CN([C@@H](C)CO)S(=O)(=O)c2ccc(-c3ccc(F)cc3)cc2O[C@H]1CN(C)Cc1ccccc1C(=O)O	-15.1
Cc1cnc(CCNC(=O)Cn2cccc(C(=O)NC3CCCCC3)c2=O)s1	3.3
Clc1ccccc1CSc1nc(NC2CCCCC2)c2ccccc2n1	-51.1
COc1ccccc1OCC(=O)NCCc1csc(-c2cccc(F)c2)n1	48.2
CC(=O)Oc1cc2c(c(C)c1OC(C)=O)CC=C1[C@@]2(C)CC[C@@]2(C)C3C[C@](C)(C(=O)O)CC[C@]3(C)CC[C@]12C (stereo not given in full)	-80.5*
Cc1ccc(-c2nc3cnccn3c2NCCC(=O)NC2CCN(C)CC2)cc1	52.9
O=C(Nc1cc(Cl)c(-n2cccc2)cc1Cl)c1ccc(Cl)cc1	44.9
N#CCCNC(=O)c1cc2c(c3ccccc3n2CC2CC2)n1-c1ncccn1	-45.9
OC1=C(O)c2nc3cc(C(F)(F)F)ccc3nc21	27.4
COCCn1c(C)cc2cc(NC(=O)C(C)(C)n3cncn3)ccc21	7.0
CN(C)CCCNC(=O)c1ccc2ccc(N3CCN(Cc4cccnc4)CC3)n2c1	-86.8*
Cc1ccc(CN2CCc3nc(-c4cnn(C)c4)nc(N(C)C)c3C2)s1	-28.0
CCN1CCC2(CC1)OC(=O)C(C)=C2C(=O)NCCN1CCCCC1C (stereo not given)	30.9
Cc1cc(C)nc(NCCC(=O)Nc2ccc3c(c2)N(C)C(=O)C(C)O3)n1 (stereo not given)	1.6
Cc1cc(Nc2cc(N3CCN(C)CC3)nc(/C=C/c3ccccc3)n2)n[nH]1	-73.6*
CCOC(C)c1ccc(-c2cncnc2)cc1 (stereo not given)	-6.1
O=C(c1cc2cccnc2n(Cc2ccc(Cl)cc2)c1=O)N1CCN(c2ccccc2)CC1	-3.9
Cc1ccc(S(=O)(=O)Nc2ccc3c(c2)C(=O)N([C@H](C)CO)C[C@@H](C)[C@H](CN(C)S(=O)(=O)c2cccs2)OCCCC[C@H](C)O3)cc1	-131.1*
Cc1nn(-c2ccccc2)c(C)c1C(N)=O	175.2
CSc1sc(C2=NNC(O)(C(F)(F)F)C2)c2c1C(=O)CCC2(C)C (stereo not given)	-96.3*
SMILES	Tgondii IFNg
O=C(O)C1CN(S(=O)(=O)c2cccc(Oc3ccccc3)c2)CCN1 (stereo not given)	1.8
Cc1ccc(C)c(NC(=O)C(=O)NCCc2csc(-c3cccc(F)c3)n2)c1	-101.4*
Cn1c2ccccc2c2c3c(c4c5ccccc5n(CCC#N)c4c21)CNC3=O	-62.5
COCc1nn(C(C)C)c2c1CCN(C(=O)c1csnn1)C2	63.4
Cc1ccc(S(=O)(=O)N(C)C[C@H]2Oc3cc(C#CC4CCCC4)ccc3S(=O)(=O)N([C@H](C)CO)C[C@H]2C)cc1	-64.2
Cn1cc(CNC2CCC3(CCC(=O)N3)CC2)cn1 (stereo not given)	54.3
COCC(c1ccccn1)N(C)C(=O)c1noc2c1CCCC2 (stereo not given)	4.3
Cc1noc(C)c1NC(=O)Nc1ccc2c(c1)C(=O)N([C@@H](C)CO)C[C@H](C)[C@H](CN(C)S(=O)(=O)c1cccs1)OCCCC[C@@H](C)O2	328.3
Cc1c(NC(=O)c2cc3nc(-c4ccccc4)cc(C)n3n2)c(=O)n(-c2ccccc2)n1C	-86.3*
COc1cc2c(cc1OC)C(Nc1ccc(I)cc1)=NC1(CCCC1)C2	-98.3*
NC(=O)C(c1ccccc1)C1CCCC1 (stereo not given)	10.1
COc1cc2c(cc1CN(C)Cc1snnc1C)CCC2	-15.5
Cc1nc(-c2cccs2)sc1-c1ccnn1C(=O)NC(C)C	98.0
CCn1c(SCc2nc(-c3ccc(Cl)cc3)oc2C)nc(=O)c2c(C(=O)OC)cc(C)nc21	116.3
COCC(=O)NC1Cc2ccc(S(=O)(=O)NCCn3ccc(C)n3)cc2C1 (stereo not given)	3.8
CCN(CC)c1ncnc2c1cnn2CC(=O)NCc1ccc(C(F)(F)F)cc1	56.0
